Our source for the inhibition values is ChEMBL document CHEMBL1961873, “Compounds: GSK PKIS; Assays: Nanosyn kinase panel” (2012).

By inhibition is commonly meant the drop in the measured response relative to a control, in per cent.

The target of one assay is T1, Discoidin domain-containing receptor 2 (Homo sapiens) (UniProt Q16832).
T1 sequence (whole entry): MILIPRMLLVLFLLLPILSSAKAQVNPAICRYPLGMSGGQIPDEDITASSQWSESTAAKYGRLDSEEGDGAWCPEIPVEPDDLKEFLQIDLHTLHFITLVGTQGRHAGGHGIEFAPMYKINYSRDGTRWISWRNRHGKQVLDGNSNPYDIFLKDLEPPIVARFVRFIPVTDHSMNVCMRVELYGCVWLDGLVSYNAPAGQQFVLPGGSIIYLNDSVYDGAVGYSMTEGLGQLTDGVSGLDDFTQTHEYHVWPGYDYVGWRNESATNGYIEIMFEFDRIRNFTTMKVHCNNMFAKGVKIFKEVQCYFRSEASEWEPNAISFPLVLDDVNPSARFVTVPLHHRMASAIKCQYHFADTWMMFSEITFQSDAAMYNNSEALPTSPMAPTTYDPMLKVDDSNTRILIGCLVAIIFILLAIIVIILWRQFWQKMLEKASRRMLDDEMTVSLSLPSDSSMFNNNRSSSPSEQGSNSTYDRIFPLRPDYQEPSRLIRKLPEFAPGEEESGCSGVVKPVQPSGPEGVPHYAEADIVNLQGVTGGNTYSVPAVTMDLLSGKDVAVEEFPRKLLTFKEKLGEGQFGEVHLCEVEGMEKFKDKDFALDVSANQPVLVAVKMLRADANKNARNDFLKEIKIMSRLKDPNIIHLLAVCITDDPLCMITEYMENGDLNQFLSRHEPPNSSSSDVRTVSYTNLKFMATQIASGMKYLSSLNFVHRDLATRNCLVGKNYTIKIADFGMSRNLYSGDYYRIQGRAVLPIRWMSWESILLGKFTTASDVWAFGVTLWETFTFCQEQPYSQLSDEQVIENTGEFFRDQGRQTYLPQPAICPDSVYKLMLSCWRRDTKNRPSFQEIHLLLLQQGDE
The conditions noted are these: at 0.1 µM.
For the compound `COc1ccc(-c2oc3ncnc(N)c3c2-c2ccc(NC(=O)Nc3cc(C(F)(F)F)ccc3F)cc2)cc1`, the inhibition was 56.3%.
The same measure, in the same setting: next, `Fc1cccc(COc2ccc(Nc3ncnc4sc(-c5ccco5)cc34)cc2Cl)c1`: 3.86%; `COc1cc(N2CCN(C(C)C)CC2)ccc1Nc1nc(Nc2ccc(F)cc2C(N)=O)c2cc[nH]c2n1`: 0.99%.
The same measure, in the same setting: with `CN(C)CCOc1ccc(-c2nc(-c3ccncc3)c(-c3ccc4c(c3)CC/C4=N\O)[nH]2)cc1` the figure was 1.41%; with `NC(=O)c1sc(-n2cnc3ccc(C(F)(F)F)cc32)cc1OCc1ccccc1Br`, 1.6%; with `Nc1nc(-c2cccc(Cl)c2)c(-c2ccc3ncccc3n2)s1`, -0.28%.
Still for that read-out and setting: next, `CCCN1CCC(c2ccc(Nc3nc(Nc4cc(F)ccc4C(N)=O)c4cc[nH]c4n3)c(OC)c2)CC1`: 0.6%; `CCn1cc(-c2ccnc3[nH]ccc23)c(-c2cccc(NC(=O)Nc3ccc(OCc4ccccc4)cc3)c2)n1`: 2.59%.
Take `NS(=O)(=O)c1ccc(Nc2ncc(-c3ccccc3)o2)cc1`: the inhibition was determined as 1.76%.
On the same count and under the same terms, with `CCCN(CCS(C)(=O)=O)Cc1ccc(-c2ccc3ncnc(Nc4ccc(OCc5cccc(F)c5)c(Cl)c4)c3c2)o1` the figure was 1.06%; with `CCN(CC)S(=O)(=O)c1ccc(OC)c(Nc2ncc(-c3ccccc3)o2)c1`, 7.09%; with `CS(=O)(=O)CCNCc1coc(-c2ccc3ncnc(Nc4ccc(OCc5ccccc5)cc4)c3c2)c1`, 1.75%.
On the same count and under the same terms, with `N#Cc1c(NC(=O)CN2CCOCC2)sc2c1CCCC2` the figure was 2.2%; with `COc1cccc(-n2ncc3c(N/N=C/c4ccc(F)cc4)ncnc32)c1`, 1.69%.
On the same count and under the same terms, next, `O=C(O[C@H]1CN[C@H](C#Cc2cc3ncnc(Nc4ccc(Cc5ccccc5)cc4)c3s2)C1)N1CCOCC1`: -1.8%; `COc1cc2c(cc1Nc1nc(Nc3ccsc3C(N)=O)c3cc[nH]c3n1)N(C(=O)CN(C)C)CCC2(C)C`: 4.88%; `CCc1nn2ncccc2c1-c1ccnc(NC2CC2)n1`: 1.02%.
Take `Cc1ccc(O)cc1Nc1ccnc2cc(-c3ccccn3)ccc12`: the inhibition was 20.3%.

A further assay has as its target T1, Discoidin domain-containing receptor 2 (Homo sapiens). The following applies: at 1 µM.
For `CNC(=O)c1cccc(C#Cc2cncnc2Nc2ccc(OCc3cccc(F)c3)c(Cl)c2)c1`, the inhibition turned out to be 4.52%.
The same measure, in the same setting: with `Fc1ccc(-c2cc(-c3c[nH]nc3-c3ccccn3)ccn2)cc1` the figure was 1.14%.
The same measure, in the same setting: next, `CN1CCC(n2cnc(-c3ccc(F)cc3)c2-c2ccnc(Nc3ccccc3)n2)CC1`: 0.85%; `CCn1c(-c2nonc2N)nc2c(C#CC(C)(C)O)ncc(OC3CCNCC3)c21`: 1.03%; `COc1cccc(-c2c[nH]c3c(N/N=C/c4ccncc4)ncnc23)c1`: 14.8%.
Same read-out and setting: next, `Cc1ccc2c(-c3ccnc(Nc4ccccc4)n3)c(-c3ccc(F)cc3)nn2n1`: 83.3%; `COC(=O)Nc1nc2ccc(Oc3ccc(NC(=O)Nc4cccc(Cl)c4)cc3)cc2[nH]1`: 85.2%; `COc1ccc(-c2cc(-c3c[nH]nc3-c3ccccn3)ccn2)cc1`: 3.66%.
As to `COc1cc(/C=N/Nc2ncnc3[nH]ncc23)ccc1O`, the inhibition turned out to be 2.31%.
Still for that read-out and setting: next, `[O-][S+]1CCN(Cc2ccc(-c3ccc4ncnc(Nc5ccc(OCc6cccc(F)c6)c(Cl)c5)c4c3)o2)CC1`: 2.37%; `CCNC(=O)O[C@H]1CN[C@H](C#Cc2cc3ncnc(Nc4ccc(OCc5cccc(F)c5)c(Cl)c4)c3s2)C1`: 1.39%; `CC1=C(C(=O)Nc2cc(Cl)c3[nH]ncc3c2)C(c2ccc(C(F)(F)F)cc2)CC(=O)N1` (stereo unspecified): 1.35%.
On the same count and under the same terms, next, `c1ccc(-c2nc3n(c2-c2ccc4c(c2)OCO4)CCC3)nc1`: 0.78%; `CCOc1ccc2c(-c3ccnc(Nc4cccc(C(F)(F)F)c4)n3)cnn2n1`: 6.02%; `CCN1CCC(CC(=O)Nc2n[nH]c3nnc(-c4cccc(F)c4F)cc23)CC1`: 1.68%.
The same measure, in the same setting: with `COc1ccc2[nH]c3c4[nH]c5ccc(OC)cc5c4c4c(c3c2c1)C(=O)NC4=O` the figure was 16.8%; with `COc1ccc(-c2oc3ncnc(N)c3c2-c2ccc(NC(=O)Nc3cc(C(F)(F)F)ccc3F)cc2)cc1`, 87.3%; with `Fc1cccc(COc2ccc(Nc3ncnc4sc(-c5ccco5)cc34)cc2Cl)c1`, 4.41%.
Take `COc1cc(N2CCN(C(C)C)CC2)ccc1Nc1nc(Nc2ccc(F)cc2C(N)=O)c2cc[nH]c2n1`: the inhibition worked out at 0.35%.
Same read-out and setting: with `CN(C)CCOc1ccc(-c2nc(-c3ccncc3)c(-c3ccc4c(c3)CC/C4=N\O)[nH]2)cc1` the figure was 0.64%.
The same measure, in the same setting: next, `NC(=O)c1sc(-n2cnc3ccc(C(F)(F)F)cc32)cc1OCc1ccccc1Br`: 0.21%; `Nc1nc(-c2cccc(Cl)c2)c(-c2ccc3ncccc3n2)s1`: -6.1%.
Same read-out and setting: next, `CCCN1CCC(c2ccc(Nc3nc(Nc4cc(F)ccc4C(N)=O)c4cc[nH]c4n3)c(OC)c2)CC1`: 3.39%.
